SMILES strings stand for the structures. The panel holds about 83,000 compounds, 20% with a hit somewhere; the sample as a whole holds those more often.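 Compound tested at a single concentration for 48 hours in 96-well plates; a percent growth value below 10 was scored as active.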 Unmarked numbers belong to inactive results. Calls of active or inactive are those of the source.

Test systems include NCI-H23 lung; NCI-H226 lung; NCI-H322M lung; HOP-62 NSCLC; NCI-H460 lung; HOP-92 NSCLC; NCI-H522 lung; A549/ATCC NSCLC; 786-0 renal; COLO 205 colon; DU-145 prostate; K-562 leukemia; MALME-3M melanoma; MDA-MB-231 breast; RXF 393 renal; SF-268 CNS; SF-295 CNS; SF-539 CNS; UACC-257 melanoma; M14 melanoma.
Test in all cases: NCI-60 one-dose screen, 48 h (100 = growth as untreated, 0 = no growth, -100 = all killed)
Common to all, as to details: 10 µM unless noted

Consider `CNCCCC12CCC(c3ccccc31)c1ccccc12`, for which the growth in the experiment on NCI-H23 lung was 92.1%; in the experiment with NCI-H226 lung it was 107%; in the experiment on NCI-H322M lung, 92%; in the experiment with HOP-62 NSCLC it was 82.9%; in the experiment with NCI-H460 lung, 97.3%; in the experiment with HOP-92 NSCLC it was 48.5%. The growth in the experiment on NCI-H522 lung is 88.8%; in the experiment with A549/ATCC NSCLC, 90.1%; in the experiment on 786-0 renal, 65.7%; in the experiment on COLO 205 colon, 7.78% (active); in the experiment with DU-145 prostate, 103%; in the experiment with K-562 leukemia it was 80.6%. Further, the growth was 82.6% with MALME-3M melanoma; 80.2% with MDA-MB-231 breast; 61.7% in the experiment on RXF 393 renal; 92.5% with SF-268 CNS; 100% with SF-295 CNS; 99.2% in the experiment with SF-539 CNS. For the same compound, the growth was 95.9% in the experiment with UACC-257 melanoma and 80.4% in the experiment on M14 melanoma.

As for `Cc1cc(C)c(-c2c(N)cc(Br)cc2Br)c(N)c1`, the growth in the experiment with NCI-H23 lung was 70.9%; in the experiment with NCI-H226 lung, 76.3%; with NCI-H322M lung, 102%; with HOP-62 NSCLC, 39.4%; in the experiment on NCI-H460 lung it was 83%; in the experiment with HOP-92 NSCLC, -6% (active). For the same compound, the growth in the experiment with NCI-H522 lung was 62.9%; in the experiment with A549/ATCC NSCLC, 55.5%; with 786-0 renal, 45.9%; with COLO 205 colon, 54%; in the experiment with DU-145 prostate, 71.2%; in the experiment on K-562 leukemia, 13.4%. The growth was 26.9% in the experiment on MALME-3M melanoma; 56.4% in the experiment with MDA-MB-231 breast; 10.5% with RXF 393 renal; 76.1% with SF-268 CNS; 36.7% in the experiment on SF-295 CNS; 46.9% with SF-539 CNS. For the same compound, the growth in the experiment on UACC-257 melanoma was 66.8%; in the experiment on M14 melanoma, 41.4%.

Consider `COc1cc(C2CC(c3cccc(Br)c3)=NN2C(C)=O)cc(OC)c1OC` (stereo not given), for which the growth with NCI-H23 lung is 24.8%; with NCI-H226 lung, 28%; with NCI-H322M lung it was 33%; with HOP-62 NSCLC it was 43.7%; with NCI-H460 lung, 9.31% (active); with HOP-92 NSCLC, 78.3%. Moreover, the growth with NCI-H522 lung is -13.8% (active); in the experiment with A549/ATCC NSCLC it was 29.1%; in the experiment on 786-0 renal, 40.7%; in the experiment on COLO 205 colon, 2.52% (active); with DU-145 prostate, 20%; in the experiment with K-562 leukemia, 49.2%. Also, the growth in the experiment on MALME-3M melanoma is 54.2%; in the experiment on MDA-MB-231 breast, 4.94% (active); with RXF 393 renal it was 33.3%; in the experiment with SF-268 CNS it was 55.3%; in the experiment on SF-295 CNS, 0.219% (active); with SF-539 CNS, -5.96% (active). In addition, the growth was 81.7% with UACC-257 melanoma and 8.38% (active) with M14 melanoma.

For the compound `CCCCCCCCCCCCCCCCCCOc1ccc(CC(=O)OCC[N+]2(C)CCCCC2)cc1`, the growth was 86.7% with NCI-H23 lung; 101% in the experiment with NCI-H226 lung; 96.4% in the experiment with NCI-H322M lung; 101% with HOP-62 NSCLC; 101% with NCI-H460 lung; 97.8% in the experiment with HOP-92 NSCLC. Also, the growth with NCI-H522 lung is 89.2%; with A549/ATCC NSCLC it was 88.9%; in the experiment with 786-0 renal it was 92.8%; in the experiment with COLO 205 colon it was 103%; in the experiment with DU-145 prostate, 107%; in the experiment with K-562 leukemia, 83.9%. Further, the growth in the experiment with MALME-3M melanoma was 98.8%; with MDA-MB-231 breast, 100%; with RXF 393 renal, 102%; in the experiment on SF-268 CNS it was 100%; with SF-295 CNS it was 110%; in the experiment on SF-539 CNS, 99.4%. The growth with UACC-257 melanoma was 96%; in the experiment with M14 melanoma, 99.8%.

With `Cc1cc2nc3ccc(N=Nc4ccc(N(C)C)cc4)cc3n(-c3ccccc3)c-2cc1=N`, the growth with NCI-H23 lung was -45.8% (active); in the experiment on NCI-H226 lung, -81.3% (active); in the experiment on NCI-H322M lung it was -96.6% (active); with HOP-62 NSCLC, -55.9% (active); in the experiment with NCI-H460 lung, -58.1% (active); with HOP-92 NSCLC it was -70.3% (active). For the same compound, the growth in the experiment with NCI-H522 lung is -73.8% (active); in the experiment on A549/ATCC NSCLC, -75.4% (active); in the experiment on 786-0 renal, -61.9% (active); with COLO 205 colon it was -86.8% (active); with DU-145 prostate, -98.2% (active); in the experiment with K-562 leukemia, 17.9%. Besides, the growth was -92.7% (active) in the experiment with MALME-3M melanoma; -27.9% (active) in the experiment with MDA-MB-231 breast; -87.8% (active) with RXF 393 renal; -78.1% (active) in the experiment on SF-268 CNS; -89.4% (active) with SF-295 CNS; -89.4% (active) with SF-539 CNS. In addition, the values for the growth in the experiment on UACC-257 melanoma and with M14 melanoma were -95.7% (active) and -78.4% (active), respectively.

For the compound `CN(C)CCN1CCN(c2ncccc2C2Nc3ccccc3-n3cccc32)CC1` (stereo not given), the growth in the experiment with NCI-H23 lung is 96.2%; in the experiment on NCI-H226 lung it was 102%; in the experiment on NCI-H322M lung it was 102%; in the experiment with HOP-62 NSCLC, 109%; in the experiment on NCI-H460 lung it was 106%; in the experiment with HOP-92 NSCLC, 84.9%. For the same compound, the growth with NCI-H522 lung is 104%; in the experiment with A549/ATCC NSCLC, 103%; with 786-0 renal it was 91.8%; in the experiment with COLO 205 colon, -48.6% (active); in the experiment with DU-145 prostate, 110%; in the experiment on K-562 leukemia it was 89.4%. Also, the growth with MALME-3M melanoma is 106%; in the experiment on MDA-MB-231 breast, 93.6%; with RXF 393 renal, 101%; in the experiment with SF-268 CNS it was 92.3%; in the experiment with SF-295 CNS, 103%; in the experiment on SF-539 CNS it was 101%. Besides, the growth was 101% with UACC-257 melanoma and 106% in the experiment with M14 melanoma.

As for `COc1cc(C(=O)/C=C/c2sc(Cl)nc2Cl)cc(OC)c1OC`, the growth with NCI-H23 lung is 33.9%; in the experiment on NCI-H226 lung it was 80.5%; with NCI-H322M lung, 85.4%; in the experiment with HOP-62 NSCLC it was 85%; in the experiment on NCI-H460 lung, 83.9%; in the experiment with HOP-92 NSCLC, 51.4%. In addition, the growth was 33.6% in the experiment with NCI-H522 lung; 90.6% with A549/ATCC NSCLC; 79.2% in the experiment on 786-0 renal; -19.7% (active) in the experiment on COLO 205 colon; 43.5% with DU-145 prostate; 3.23% (active) in the experiment with K-562 leukemia. Further, the growth was -35.1% (active) with MALME-3M melanoma; 31.7% in the experiment on MDA-MB-231 breast; -28.9% (active) in the experiment on RXF 393 renal; 61.5% with SF-268 CNS; 92.8% in the experiment with SF-295 CNS; -11.9% (active) with SF-539 CNS. The growth in the experiment with UACC-257 melanoma was 70.8%; in the experiment on M14 melanoma, 42.3%.

Regarding `COc1ccc(OC)c(/C=C/C(=O)N/N=C/c2ccccc2)c1`, the growth in the experiment with NCI-H23 lung was 65.1%; in the experiment with NCI-H226 lung, 86.6%; with NCI-H322M lung it was 79.6%; in the experiment with HOP-62 NSCLC it was 67.3%; in the experiment with NCI-H460 lung, 13.5%; in the experiment on HOP-92 NSCLC, 76.6%. Besides, the growth in the experiment on NCI-H522 lung was -15.3% (active); in the experiment on A549/ATCC NSCLC, 48.4%; in the experiment on 786-0 renal, 54.3%; in the experiment on COLO 205 colon, 42.8%; in the experiment on DU-145 prostate it was 72.5%; in the experiment on K-562 leukemia, 21.2%. The growth is 59% in the experiment on MALME-3M melanoma; 71.8% in the experiment on MDA-MB-231 breast; 45.4% in the experiment on RXF 393 renal; 60.7% in the experiment with SF-268 CNS; 48.5% in the experiment with SF-295 CNS; 51.8% in the experiment with SF-539 CNS. Further, the growth with UACC-257 melanoma is 51.3%; in the experiment with M14 melanoma it was 27.8%.

The record behind these values is PubChem BioAssay (NCI).
